In the library only some 4.8% were active in any assay of this set; here they are far more common.
S2 tox: Viability Counterscreen for Primary qHTS for Inhibitors of ATXN expression. Potency, µM (doses to about 56.7 µM), actives largely listed as cytotoxic. S2 cells (HEK-293 line with an ATXN2-luciferase reporter) viability, CellTiter-Fluor protease fluorescence, 24 h. AID 651635, 2014. 0.49% of 400,000 active; note: potency is the fitted concentration of half-maximal effect; nearly all actives have a fitted effect of over 40% in size
HepG2 viability: qHTS for Inhibitors of TGF-b: Cytotox Counterscreen; HepG2 CAGA-GFP viability, ATP luminescence, 18 h; Potency, µM (top dose mostly 46.1 µM), for inactives: at the top dose activity change, negative = cytotoxicity, usual class: cytotoxic; 0.76% of 410,000 active; note: potency is the fitted concentration of half-maximal effect
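CellTiter-Glo luminescence gave cytotoxicity after 18 hours at 37 degrees C. The cells were HepG2 CAGA-GFP in 1% FBS DMEM, stimulated with 500 pg/mL TGF-beta after compound addition. %Activity was normalised to no-cell wells (complete cell-killing) and DMSO (no toxicity), and curves were fitted and classified.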
TGFb inhibitor: qHTS for Inhibitors of TGF-b; Potency, µM (top dose mostly 46.1 µM), for the others: at the highest dose activity, negative = inhibition, hits mostly inhibitors; HepG2 CAGA-GFP TGF-b/SMAD3 reporter, GFP fluorescence, 18 h; TGF-beta stimulated, 500 pg/mL final; AID 588855, 2011; 1.2% of 410,000 active; note: potency is the fitted concentration of half-maximal effect; % is set by controls: 0 for no effect and ±100 for the full control effect; nearly all actives have a fitted effect of over 65% in size
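Smad-responsive CAGA-GFP expression was quantified in HEPG2 cells exposed to compounds and 500 pg/mL final TGF-beta for 18 h at 37 degrees C; unstimulated wells defined full inhibition.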
DRD3 agonist: qHTS of D3 Dopamine Receptor Agonist: qHTS. D(3) dopamine receptor (Homo sapiens), P35462. D3R DiscoveRx beta-arrestin cells, luminescence, 90 min. max activation, %. 0.58% of 410,000 active; in the data active = max activation above about 30%; note: 0% is about no effect
Target sequence (P35462 whole entry, looked up): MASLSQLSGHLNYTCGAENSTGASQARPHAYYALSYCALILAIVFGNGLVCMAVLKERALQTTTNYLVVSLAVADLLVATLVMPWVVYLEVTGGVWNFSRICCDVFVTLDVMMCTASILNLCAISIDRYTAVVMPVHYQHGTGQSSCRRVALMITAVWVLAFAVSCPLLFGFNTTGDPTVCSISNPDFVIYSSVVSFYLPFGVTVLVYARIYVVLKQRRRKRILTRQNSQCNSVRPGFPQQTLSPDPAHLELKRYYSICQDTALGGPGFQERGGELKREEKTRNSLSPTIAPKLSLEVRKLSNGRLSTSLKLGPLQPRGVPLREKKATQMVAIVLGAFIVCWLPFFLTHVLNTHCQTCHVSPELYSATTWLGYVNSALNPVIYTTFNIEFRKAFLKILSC
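Cells at 1500/well, incubated overnight, then treated with pinned compounds (dopamine as control) for 90 min at 37 degrees C. DiscoveRx reagent added for 30 - 60 minutes at room temperature; luminescence read.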
D3 antag: qHTS of D3 Dopamine Receptor Antagonist: qHTS; D(3) dopamine receptor (Homo sapiens), P35462; D3R cells, DiscoveRx beta-arrestin luminescence, antagonist mode; active compounds read low; max response, negative = inhibition, %; 2.5% of 360,000 active; in the data active = max response below about -50%; inconclusive = no clear call, values can overlap the other calls; note: % is set by controls: 0 for no effect and ±100 for the full control effect
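Cells expressing the human receptor were seeded at 1500 cells/well, incubated overnight at 37 degrees C in 5% CO2, then exposed to library compounds with dopamine controls for 90 minutes at 37 degrees C before luminescent detection.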
ATXN2 expr inh: Primary qHTS for Inhibitors of ATXN expression. Potency, µM (doses to about 57 µM), for the others: top-dose activity change, negative = inhibition, hits mostly inhibitors. 0.72% of 360,000 active. HEK-293 ATXN2-luciferase reporter, luminescence, 24 h; note: potency is the fitted concentration of half-maximal effect; % is set by controls: 0 for no effect and ±100 for the full control effect; nearly all actives have a fitted effect of over 55% in size
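qHTS (up to 57 uM final) was run with 24 h compound exposure of reporter cells at 37 °C. Each well was multiplexed: SteadyGlo luminescence measured ATXN2-luciferase expression after a fluorogenic Gly-Phe-AFC viability readout (25 uM final).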
* marks the source's active call; other numbers are inactive results. Unless noted, calls come from the whole dose curve; as a rule, active = well fitted curve in the direction sought with a large enough effect; inconclusive = small, poorly fitted or top-dose-only effect, or another doubt; inactive = no such curve, though single readings can be large; an effect the other way counts as inactive or inconclusive.

Screening CCCCN1C(=O)C(CC(=O)NCCCCc2ccccc2)CC(C(=O)N2CCCCCC2)=C1C (configuration not stated) returned S2 tox inconclusive, DRD3 agonist -10.8, D3 antag -51.7* and ATXN2 expr inh inconclusive.
CN(C)c1cccc(C(=O)Nc2nc3ccccc3[nH]2)c1 was read as S2 tox inactive, HepG2 viability -11.8%, TGFb inhibitor 2.2%, DRD3 agonist -15.1, D3 antag inconclusive and ATXN2 expr inh inconclusive.
Screening COC(=O)C1CCN(Cc2ccc(C)cc2)CC1 returned S2 tox inactive, HepG2 viability -27.7%, TGFb inhibitor 19.6%, DRD3 agonist -0.4, D3 antag inconclusive and ATXN2 expr inh 0.0%.
`CN(C(=O)CSc1nc2ccc(NC(=O)c3ccco3)cc2s1)c1ccccc1` gave HepG2 viability -29.3%, TGFb inhibitor -7.3%, DRD3 agonist -4.0 and ATXN2 expr inh inconclusive.
COc1ccc(-n2ncc(N(C)n3cccc3)c(Cl)c2=O)cc1 was read as S2 tox inactive, HepG2 viability 3.0%, TGFb inhibitor -12.6%, DRD3 agonist 1.6, D3 antag -22.5 and ATXN2 expr inh 11.8%.
Screening Cc1cccc(N2CCN(CC(O)COc3ccccc3)CC2)c1 (configuration not stated) returned S2 tox inactive, HepG2 viability -19.6%, TGFb inhibitor inconclusive, DRD3 agonist -10.3, D3 antag -70.6* and ATXN2 expr inh -2.3%.
Screening CCN(CC)C(=O)[C@H]1CC(CC(=O)NC/C=C(\C)CCC=C(C)C)C(=O)N2CCc3c([nH]c4ccccc34)[C@]12C (some centres not stated) returned S2 tox inconclusive, HepG2 viability -103.8%, TGFb inhibitor 15.8µM*, DRD3 agonist -17.7, D3 antag -7.7 and ATXN2 expr inh inconclusive.
`Cc1cc(C)cc(OC(=O)c2snnc2C)c1` gave S2 tox inactive, HepG2 viability -4.9%, TGFb inhibitor 9.0%, DRD3 agonist -4.0 and ATXN2 expr inh -6.7%.
Screening COc1cccc(CN(C)C(=O)c2cc(-c3ccc(OC)c(OC)c3)nc3ccccc23)c1 returned S2 tox inactive, HepG2 viability -56.1%, TGFb inhibitor 0.0%, DRD3 agonist 34.3*, D3 antag 39.0 and ATXN2 expr inh -5.7%.
For CCCN1CCN(C(=O)c2noc3c2COc2ccc(C)cc2-3)CC1 the results were S2 tox inactive, HepG2 viability -10.3%, TGFb inhibitor -2.5%, DRD3 agonist 0.3, D3 antag -64.3* and ATXN2 expr inh 31.0%.
O=C(/C=C/c1ccccc1)NC(NC(=S)Nc1cccc(O)c1)C(Cl)(Cl)Cl (configuration not stated) was read as S2 tox inactive, HepG2 viability -46.1%, TGFb inhibitor inconclusive, DRD3 agonist -12.2, D3 antag -61.7* and ATXN2 expr inh -17.8%.
`CC(C)(/C=N/O)N(O)C=C1C=CC(=O)C=C1` gave S2 tox inactive, HepG2 viability -0.5%, TGFb inhibitor 2.4%, DRD3 agonist -2.8, D3 antag 20.9 and ATXN2 expr inh 5.3%.
Screening OC(COc1ccccc1)CN1CCC(Cc2ccccc2)CC1 (configuration not stated) returned S2 tox inactive, HepG2 viability -16.6%, TGFb inhibitor -7.4%, DRD3 agonist -35.2, D3 antag -75.3* and ATXN2 expr inh -12.5%.
`c1ccc2c(OCCCCN3CCCC3)cccc2c1` gave S2 tox inactive, HepG2 viability -8.2%, TGFb inhibitor 26.9%, DRD3 agonist -1.5 and D3 antag inconclusive.
